AI-2 QS mod: modulators of Vibrio harveyi AI-2 quorum sensing system; activity change, % at 7.5 µM; AID 2094; Vibrio harveyi JMH597 AI-2 luminescence/OD600 ratio, 9 h; stronger effect = lower value; strain lacks LuxN and CqsS sensors; 0 = neutral-control median; hit rate 0.4% among 300,000; in the data active = activity change below about -75%, passing the limit was not always enough; inconclusive = no clear call, values can overlap the other calls;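 also: luminescence divided by OD600 gain over 9 h not by final OD600 alone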
CHT PAM: allosterically activates the human high affinity choline transporter | AID 488977 | hit rate 0.49% among 310,000 | B-score at 10 µM | Q9GZV3 | CHT-expressing cells, membrane potential dye, choline EC20; stronger effect = higher value; LV-AA mutant CHT in HEK293 cells;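 active = initial fluorescence not abnormally high and integrated response B-score, plate-corrected, over 3 SD above library mean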
CHT block: inhibitors of human choline transporter CHT | CHT-expressing cells, membrane potential dye, choline response; stronger effect = lower value | B-score at 10 µM | AID 488975 | hit rate 0.86% among 310,000 | Q9GZV3;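 active = B-score over 3 SD under the library average, and starting fluorescence ratio not unusually high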;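 also: choline stimulus applied at its EC90 after an EC20 pre-addition; B-score computed on integrated fluorescence ratio after choline addition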
ALR inh: inhibitors of human sulfhydryl oxidase ALR. purified ALR, DTT oxidation, H2O2 HRP-luminol luminescence. inhibition, % (concentration not given with the values). hit rate 3.8% among 290,000. AID 485317;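 active = mean replicate inhibition above about 79%, with every replicate also reaching it, limit read from the data; inconclusive = only one of the two criteria met; inactive = mean below limit and not every replicate reaching it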
Target sequence (P55789 whole entry, looked up): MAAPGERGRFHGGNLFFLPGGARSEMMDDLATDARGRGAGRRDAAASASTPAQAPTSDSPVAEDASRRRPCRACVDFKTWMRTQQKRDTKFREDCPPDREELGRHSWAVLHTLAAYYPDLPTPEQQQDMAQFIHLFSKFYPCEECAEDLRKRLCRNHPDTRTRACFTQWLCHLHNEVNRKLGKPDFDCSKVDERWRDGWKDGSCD
PREPL inhibitor: human PREPL enzyme inhibition; AID 2751; inhibition, % at 5.96 µM; recombinant PREPL, fluorescence polarization activity-based probe; Q4J6C6; hit rate 0.68% among 320,000; in the data active = inhibition above about 43%;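 also: 0% = enzyme with DMSO and 100% = wells lacking enzyme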
* marks the source's active call; other numbers are inactive results; i = inactive; ? = inconclusive; . = not tested or not shown; ! = a repeat was not active. Shown are actives, neighbours in structure and some others; about 5% of the full set was active somewhere.

SMILES	AI-2 QS mod	CHT PAM	CHT block	ALR inh	PREPL inhibitor
CS(=O)(=O)c1nsc2nc(=O)c(/C=C3\C=Nc4ccccc43)c(N)n12	13.0	i	i	90.1*	-0.9
NC(=S)N/N=C/c1ccc(-c2ccccc2)o1	?	i	i	97.9*	9.3
CC(=O)C(/C=N/c1ncc(C(F)(F)F)cc1Cl)=C(\C)O	14.5	i	i	-2.6	18.0
O=C(O)/C=C/C(=O)Nc1ccc(C(=O)c2ccccc2)cc1	45.0	i	i	0.6	-5.5
Cc1cccc(N2C(=O)C(O)=C(C(=O)c3cccs3)C2c2ccc(C(C)C)cc2)n1 (stereo not given)	25.9	i	i	98.0*	10.2
Cc1ccc2c(c1)cc(C(=O)NCc1ccccc1)n2C	-10.8	i	i	-4.2	-5.0
Cc1ccccc1OCCCC(=O)Nc1ccc2c(c1)OCO2	38.3	i	i	97.8*	17.8
NS(=O)(=O)c1ccc(CCNC(=O)CN2CCN(c3ccccc3O)CC2)cc1	5.4	i	i	98.9*	7.9
COc1ccc(C(=O)OCC(=O)NCCN2C(=O)CSC2=O)cc1	4.3	i	i	0.3	10.3
O=C(O)c1cccc(S(=O)(=O)Nc2ccc3c(c2)OCO3)c1	14.3	i	i	-11.5	-7.8
S=c1[nH]c2ccc(Cc3ccc4[nH]c(=S)[nH]c4c3)cc2[nH]1	.	i	i	?	19.1
O=S(=O)(c1ccc(=S)[nH]c1)N1CCN(Cc2ccccc2)CC1	.	.	.	46.3	37.2
Cc1nc(N2CCN(c3ccccn3)CC2)c2c(C)c(C(=O)N3CCN(c4ccccc4F)CC3)sc2n1	22.1	i	i	3.1	-24.9
O=C(O)/C(CC(=O)c1ccc(Cl)cc1)=N/Nc1ccc([N+](=O)[O-])cc1[N+](=O)[O-]	9.7	i	i	97.5*	26.0
N#CCC(=O)Nc1nc(-c2ccc3c(c2)OCCO3)cs1	25.7	i	i	99.5*	14.0
O=C(NC(=S)NNC(=O)c1cccs1)c1ccco1	-3.7	i	i	97.1*	7.0
COc1ccc(C(=O)Nc2cccc(NC(C)=O)c2)cc1OC	30.3	i	i	-23.2	16.8
O=C(CSc1ncnc2ccccc12)c1cccs1	29.2	i	i	98.8*	-41.0
O=C(COC(=O)C1CC1)NC(=O)NCc1ccccc1	-36.0	i	i	-8.0	1.1
O=c1[nH]ccc2c(O)cccc12	-10.6	i	i	98.5*	-3.2
O=C(NC1CC1)C1=C[C@@H](c2ccc3c(c2)OCO3)C[C@@H](OCc2ccc(CO)cc2)O1	-1.2	i	i	.	12.9
CN(C(=O)C1CCCC1)C1CCS(=O)(=O)C1 (stereo not given)	7.0	i	i	-0.4	-3.0
O=C(/C=C/c1ccc(Cl)c(Cl)c1)NC1=NCCS1	12.8	i	i	-8.8	-16.7
CCOc1c(C)cc(-c2ncccc2O)cc1C	14.8	i	i	91.9*!	-8.1
COc1cccc(NC(=O)CSc2cccc[n+]2[O-])c1	.	.	.	-14.1	27.9
SMILES	AI-2 QS mod	CHT PAM	CHT block	ALR inh	PREPL inhibitor
O=C(O)CC/C(=C\c1cc([N+](=O)[O-])ccc1Cl)c1nc2ccccc2s1	58.6	i	i	96.4*	0.5
CN(C)c1ccc(CN2CCCC(O)C2)cc1 (stereo not given)	13.0	i	i	97.1*	4.3
NNc1nc2cc3c(cc2s1)OCCO3	4.5	i	i	99.2*	8.3
CCc1nc(SCc2ccccc2C#N)n[nH]1	10.5	i	i	-4.7	.
COc1ccc(/C=C/C(=O)NC(=S)NNC(=O)c2cccs2)cc1OC	9.2	i	i	99.0*	-3.6
Cc1cnc(NC(=O)CSC(=S)N2CCOCC2)s1	14.0	i	i	97.1*	5.2
Cc1ccccc1-c1nc(CN2CCC(C(=O)NC3CC3)CC2)c(C)o1	2.8	i	i	-8.7	10.3
COc1ccc(S(N)(=O)=O)cc1C(=O)N1CCCC1	16.0	i	i	-16.2	-9.2
CCc1ccc(-n2c(Cc3ccccc3)n[nH]c2=S)cc1	-5.3	i	i	12.1	-5.4
COc1cccc(C2c3[nH]c4ccccc4c3C[C@H]3C(=O)N(C4CC4)CC(=O)N23)c1 (stereo not given in full)	8.6	i	i	2.9	2.0
COc1ccccc1CNC(=S)Nc1cc(C)ccc1C	22.3	i	i	0.8	-3.1
CCc1c(O)nc(SCC(=O)c2ccccc2)n(-c2ccccc2)c1=O	13.3	i	i	99.0*	2.5
CCN(CC)S(=O)(=O)c1ccc(N2CCOCC2)c(NC(=O)C2=COCCO2)c1	8.9	i	i	1.4	12.9
CC(C)(C)c1nnc2sc(SCCN3C(=O)c4ccccc4C3=O)nn2c1=O	12.8	i	i	98.7*	-5.7
CO[C@H]1O[C@H](C)[C@@H](O)C[C@H]1NC(=O)OCc1ccccc1	24.2	i	i	0.5	7.4
O=C(OC1CCCCC1=O)c1cccc(S(=O)(=O)N2CCOCC2)c1 (stereo not given)	17.8	i	i	-2.6	-4.5
CC(C)NC(=O)CC1Nc2c3ccccc3nc(=S)n2C1=O (stereo not given)	20.0	i	i	88.2*	-0.8
C=C(C)Cn1c(N)cc(=O)nc1SCC(=O)Nc1cccc(C(F)(F)F)c1	11.8	i	i	97.2*	-8.6
CC(C)Cc1ccc(C(=O)Nc2ccc(Cc3ccncc3)cc2)o1	2.8	i	i	15.8	.
NC(=O)c1c(NC(=O)C2CC=CCC2C(=O)O)sc2c1CCCCC2 (stereo not given)	13.9	i	i	9.1	22.3
CC(=O)N(Cc1ccco1)C1(C(=O)NC2CCCCC2)CCCCC1	25.3	i	i	-10.4	19.3
O=C(Nn1cnc2ccccc2c1=O)c1c(F)cccc1F	7.1	i	i	2.6	-6.5
Cc1cc(-c2c(C)[nH]n(-c3ccccc3)c2=O)n[nH]1	17.7	i	i	81.1*	-4.4
CC(C)c1cc(C(N)=O)c(NC(=O)C2CCC2)s1	13.5	i	i	97.5*	14.2
CC(=O)N1CCC(Nc2ccc(C)cc2)CC1	20.3	i	i	98.4*	4.1
Fc1ccc(CSc2nnc(-c3ccncc3)o2)cc1	-78.0*	i	i	-5.9	-3.1
N#Cc1c(-c2ccccc2)nc(N2CCN(Cc3ccccc3)CC2)[nH]c1=O	5.5	i	i	2.5	11.5
CCOC(=O)c1[nH]c2ccc(C)cc2c1N=CN(CC)CC	15.1	i	i	98.9*	3.4

Screening results from PubChem BioAssay.
